# Calpain2 inh = calpain II (pig) inhibition; purified calpain II, fluorogenic peptide substrate, 30 min; inhibition, % at 16 µM; 220,000 tested, 0.37% active; AID 1236;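 active = inhibition above about 50%, limit read from the data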
# ROMK primary = modulates human ROMK potassium channel activity; B-score at 10 µM; AID 1918; 130,000 tested, 2% active; P48048; Tet-inducible ROMK, thallium flux fluorescence; actives lie on both sides;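 active = signal ratio slope over the read window, or its plate-corrected B-score, at least 3 SD from the plate mean, either direction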;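 note: B-score of the F/F0 ratio slope over 7 to 12 s after thallium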
# WT yeast gro inh = growth inhibition of WT yeast, mitochondrial fusion screen | mitochondrial fusion phenotypic screen, WT strain | inhibition, % at 10 µM | 190,000 tested, 2.1% active | AID 1362; in the data active = inhibition above about 58%; tested in S. cerevisiae
# L major viab = reduces viability of Leishmania major promastigotes; inhibition, % at 10 µM; resazurin fluorescence viability; 200,000 tested, 9% active; AID 1063; in the data active = inhibition above about 50%;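 note: promastigotes grown with compound for 44 hours at 28 °C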
# Cl transport mod = modulates chloride dependent transport by human KCC2; Q9H2X9; KCC2 cells, thallium flux FluoZin-2 fluorescence; B-score of Tl+ flux slope (higher = more flux/activation; lower = inhibition) at 10 µM; 190,000 tested, 2.2% active;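 active = thallium flux slope and its plate-corrected score both differing from the plate sample mean at a set confidence after two filtering rounds, in either direction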;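 note: slope of fluorescence scaled to starting intensity during 10 to 20 s after thallium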
# Target sequence (Q9H2X9 whole entry, looked up): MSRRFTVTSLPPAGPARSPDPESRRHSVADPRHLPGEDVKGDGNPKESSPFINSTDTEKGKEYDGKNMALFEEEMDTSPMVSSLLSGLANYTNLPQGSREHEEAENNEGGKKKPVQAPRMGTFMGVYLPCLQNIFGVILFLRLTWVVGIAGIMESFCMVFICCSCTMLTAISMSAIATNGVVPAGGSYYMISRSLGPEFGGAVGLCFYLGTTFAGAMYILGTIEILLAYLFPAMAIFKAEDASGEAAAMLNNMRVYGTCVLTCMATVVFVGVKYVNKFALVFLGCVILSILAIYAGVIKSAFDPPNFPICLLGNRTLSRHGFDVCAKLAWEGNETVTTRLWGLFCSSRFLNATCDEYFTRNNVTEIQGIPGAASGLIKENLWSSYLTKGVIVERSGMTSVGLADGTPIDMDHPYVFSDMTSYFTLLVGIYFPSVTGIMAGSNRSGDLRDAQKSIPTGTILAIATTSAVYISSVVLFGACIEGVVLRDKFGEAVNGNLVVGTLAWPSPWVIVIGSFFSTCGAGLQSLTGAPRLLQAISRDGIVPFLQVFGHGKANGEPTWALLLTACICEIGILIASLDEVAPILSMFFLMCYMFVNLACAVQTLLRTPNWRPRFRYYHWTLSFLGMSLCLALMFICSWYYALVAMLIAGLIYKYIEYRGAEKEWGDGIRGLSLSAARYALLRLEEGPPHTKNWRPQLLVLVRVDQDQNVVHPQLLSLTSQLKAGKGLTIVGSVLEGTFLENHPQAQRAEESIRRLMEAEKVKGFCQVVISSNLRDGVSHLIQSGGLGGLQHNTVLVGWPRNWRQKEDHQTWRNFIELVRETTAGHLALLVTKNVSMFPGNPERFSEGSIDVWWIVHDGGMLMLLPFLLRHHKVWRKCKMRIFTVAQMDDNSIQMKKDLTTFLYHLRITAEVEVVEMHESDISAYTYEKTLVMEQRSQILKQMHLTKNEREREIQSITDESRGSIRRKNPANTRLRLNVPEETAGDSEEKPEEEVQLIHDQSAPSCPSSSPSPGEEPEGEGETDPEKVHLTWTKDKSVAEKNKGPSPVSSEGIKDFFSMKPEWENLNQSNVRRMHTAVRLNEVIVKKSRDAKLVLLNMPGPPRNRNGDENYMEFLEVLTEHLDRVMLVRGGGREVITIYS
# KCC2 sec1 = confirmation of human KCC2 transport modulators; shares compounds with Cl transport mod; HEK293-KCC2, thallium flux, FluoZin2 fluorescence; hits give high values; normalised thallium flux (F/F0 slope) at 10 µM; 3,700 tested, 15% active;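 active = thallium flux slope above the same plate's solvent-only control mean plus 3 SD; inconclusive = the two replicate wells disagree; inactive = no significant difference from solvent-only control wells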
# KCC2 bumet counter = thallium flux despite bumetanide block in KCC2 cells, secondary assay 3 | shares compounds with Cl transport mod | HEK293-KCC2 + bumetanide/ouabain, thallium flux FluoZin2; hits give high values | normalized thallium flux at 10 µM | 3,700 tested, 49% active;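 active = thallium entry rate above the same plate's blocked-transporter control wells by more than 3 SD; inconclusive = the two repeat wells disagree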;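 note: raw slope of fluorescence over initial fluorescence between 10 and 20 s after thallium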
# KCC2 sec2 = confirmation of human KCC2 transport modulators | shares compounds with Cl transport mod | HEK293-KCC2, thallium flux FluoZin2 fluorescence; actives lie on both sides; F/F0 rise rate, 10–20 s post-thallium | normalized thallium flux at 10 µM | 3,700 tested, 23% active | AID 1715;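 active = thallium flux slope more than 3 SD above or below the plate's solvent-only control mean, mostly below; inconclusive = the two repeat wells disagreed; inactive = no significant shift from solvent-only controls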;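 note: raw slope with 0.1% DMSO as baseline and bumetanide as block control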
# HEK counter1 = counter-screen for KCC2 modulators: effect in parental HEK293 cells. shares compounds with Cl transport mod. thallium flux FluoZin2, ouabain; baseline-ratio fluorescence slope, 10–20 s after thallium. thallium flux rate (normalised fluorescence) at 10 µM. 3,700 tested, 46% active. AID 1716;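 active = thallium flux rate significantly above the same plate's solvent-only control wells, beyond their mean plus 3 SD; inconclusive = the two replicate wells gave conflicting results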
# KCC2 ouabain = KCC2 (human) modulation, ouabain retest; shares compounds with Cl transport mod; HEK293-KCC2, thallium flux FluoZin2 fluorescence; bidirectional: low = inhibitor, high = activator; raw Tl+ flux slope (below DMSO = inhibition, above = activation) at 10 µM; 3,700 tested, 48% active;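 active = thallium flux slope beyond 3 SD from same-plate DMSO control mean in most replicates, usually higher, sometimes lower; inconclusive = repeat tests gave conflicting results; inactive = no significant difference from controls in most replicates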;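 note: slope of initial-normalized fluorescence between seconds 10 and 20 after thallium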
# HEK293 Tl flux2 = counter-screen for KCC2 modulators: effect in parental HEK293 cells; thallium flux slope at 10 µM; thallium flux FluoZin-2 fluorescence slope; 3,700 tested, 33% active; shares compounds with Cl transport mod;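 active = thallium flux slope above the same plate's solvent-control mean plus 3 SD in both duplicate wells; inconclusive = duplicate wells that disagreed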;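 note: run without ouabain in cells lacking the KCC2 cotransporter; slope of fluorescence scaled to its starting value between 10 and 20 s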
# * hit, by the source's call; i = inactive; ? = inconclusive; . = not tested or not shown. Sampled rows, rich in hits. Any-hit rate of the full collection: about 12%.
SMILES,Calpain2 inh,ROMK primary,WT yeast gro inh,L major viab,Cl transport mod,KCC2 sec1,KCC2 bumet counter,KCC2 sec2,HEK counter1,KCC2 ouabain,HEK293 Tl flux2
O=C(COc1ccc(-n2ccnc2)cc1)Nc1cccc(Cl)c1,4.1,-0.163,-14.6,42.5,-0.85,.,.,.,.,.,.
O=C(c1ccccc1SCc1ccc(F)cc1)N1CCOCC1,25.8,0.215,1.1,-4.2,-3.46*,0.0149,?,0.0238*,0.0068,0.014*,0.0098
Cc1cc(-c2nc3ncccc3o2)ccc1NC(=S)NC(=O)c1ccco1,-68.0,0.425,14.3,-3.6,10.3*,0.0129*,0.0403*,0.036,0.0346*,0.0351*,0.0164*
NC(N)=NC1=NC(=O)/C(=C/c2ccccc2-n2cccn2)S1,-26.5,-0.278,-15.4,-7.4,.,.,.,.,.,.,.
Cc1ccc(C2Nc3ccccc3C(=O)N2Cc2ccco2)cc1 (centres undefined),i,-1.45,-18.5,16.9,0.849,.,.,.,.,.,.
CCCCNC(=S)N/N=C/c1ccccc1F,72.0*,0.716,16.9,-9.2,7.18*,0.0112,0.0381*,0.0333,0.0188*,?,0.0124*
O=[N+]([O-])c1cccc(Cl)c1CSc1ccccn1,42.2,0.653,7.3,10.4,-0.517,.,.,.,.,.,.
O=C(NCCc1ccccc1)C(=O)NCC1CCCO1 (centres undefined),-23.6,-0.357,-1.0,-8.0,.,0.011,0.0082*,0.0358,0.00803,0.0225,0.0119*
O=C(NC(=S)NCCN1CCOCC1)c1ccc(Cl)cc1,31.5,0.771,10.5,-2.1,-0.367,.,.,.,.,.,.
COc1ccc2nc(SCc3nc(N)nc(Nc4ccccc4)n3)[nH]c2c1,-12.1,-0.289,10.0,17.9,-0.989,.,.,.,.,.,.
CCOC(=O)C1=C2NC(=O)c3ccccc3N2C(=O)C1,-14.2,0.294,-41.8,-6.2,40.2*,0.0142*,0.0908*,0.0369,0.0367*,0.0693*,0.018*
O=C(O)CC(NC(=O)Cc1ccc(Cl)cc1)c1ccco1 (centres undefined),-10.2,0.22,0.8,-3.7,-3.42*,0.0179,0.00422,0.0312,0.00767,0.0164,0.0106
Fc1ccc(Nc2nnc(C(F)(F)F)s2)cc1,8.5,.,.,.,1.15,.,.,.,.,.,.
CCOC(=O)c1ccccc1NC(=O)CN(c1ccccc1)S(=O)(=O)N(C)C,-25.5,-1.03,11.1,15.4,-1.83,.,.,.,.,.,.
c1ccc(-n2cnc3cc(NCc4ccncc4)ccc32)cc1,-8.6,-0.0976,16.3,3.1,-4.37*,0.00559,0.00451,0.0249*,0.00738,?,0.00951
COc1ccc(CCNc2oc(COc3ccccc3)nc2C#N)cc1,33.1,-0.0243,37.2,10.1,.,0.0079,0.00471,0.0356,?,?,0.0108
CCCn1c(=S)[nH]c2ccccc2c1=O,2.1,1.7,-18.3,-0.7,79.5*,?,0.116*,0.0906*,0.0847*,0.102*,0.0884*
Cc1ccc(Cn2c(SC(C)C(N)=O)nc3ccccc3c2=O)cc1 (centres undefined),-8.6,-0.0046,-4.9,-2.3,8.63*,0.00612,0.0221*,0.0362,0.0151*,0.0301*,0.018*

# From PubChem BioAssay
